The values below come from PubChem BioAssay AID2685 (National Center for Advancing Translational Sciences (NCATS), 2010).

Structures are written as SMILES. About 2,100 (0.66%) of roughly 320,000 compounds were called active. Roughly 53% stayed inconclusive and do not appear here. The sample holds actives, similar compounds and a random draw of the others, so the mix is not that of the screen. Calls follow the shape of the dose curve; as a rule, active = well fitted inhibition curve with a large enough effect in the signal ratio, with a control signal flat (not every such curve was filed as active); inconclusive = small, poorly fitted or top-dose-only effect, or effect the other way, or a change in a side signal; inactive = flat fitted curve, though single readings scatter; the % refers to the signal ratio.
Potency is read from the fitted curve at half-maximal effect.

This experiment in a line: qHTS Assay for Lipid Storage Modulators in Drosophila S3 Cells.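 As to cell number change: cells counted by Cell Tracker Red CMTPX staining in the red channel.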 As to lipid storage change, negative = inhibition: % is scaled to controls: 0 for no effect and ±100 for the full control effect. The following applies: BODIPY lipid droplet fluorescence, 18-24 h, cells fed with added oleic acid; cell number change: measured here: cell count max response; series mostly up to 46.1 µM; lipid storage change, negative = inhibition: at the top concentration. In a few lines: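 Drosophila S3 cells loaded with oleic acid (400 uM, as added) and compounds at several concentrations; lipid droplets imaged by 488-nm laser-scanning cytometry, 500–530 nm intensity and object ratio to cell channel. Percent activity normalized to 20 uM Triacsin C.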
(In general: Quantitative high-throughput screening tests each substance at several concentrations.)
On to `CCOC(=O)c1c(C)n(C)c2cc([N+](=O)[O-])c(O)c([N+](=O)[O-])c12`, for which the “lipid storage change, negative = inhibition” value was 10.2% (inactive) and the cell number change came out at 7.01%.

As for `COc1ccc(CNc2nnnn2C)c(OC)c1`, the Potency is 0.651 µM (active) and the cell number change stood at -2.1%.

As to `CC1CC(C)CN(C(=O)CNC(=O)c2sc3ccccc3c2Cl)C1` (stereo not drawn), the Potency was 1.46 µM (active) and the cell number change was found to be -1.35%.

Turning to `CCCN(c1ccccc1C(=O)O)S(=O)(=O)c1ccc2c(c1)n(C)c(=O)n2C`, the “lipid storage change, negative = inhibition” value was 7.64% (inactive) and the cell number change is 4.38%.

As to `COc1ccc(Br)cc1S(=O)(=O)NCCCN1CCOCC1`, the “lipid storage change, negative = inhibition” value is 12.5% (inactive).

For the compound `CCOC(=O)N1CCC(N(CCN(C)C)C(=S)Nc2ccccc2OC)CC1`, the “lipid storage change, negative = inhibition” value was 1.39% (inactive) and the cell number change is 7.57%.

Regarding `COC(=O)Nc1ccc(Cn2cc(C(F)(F)F)ccc2=O)cc1`, the compound was called inactive and the cell number change is 17.3%.

Turning to `CC(=O)NC12CC3CC(C1)CC(C(=O)OCC(=O)NC(=O)c1cccn1C)(C3)C2`, the “lipid storage change, negative = inhibition” value is -20.7% (inactive) and the cell number change turned out to be -12.7%.

Take `Cc1ccc(-c2ccc(=O)n(CCC(=O)N3CCN(Cc4ccccc4)CC3)n2)cc1`: the result was inactive.

For the compound `CCOc1ccc(C(C)=O)cc1CN1C(=O)NC2(CCCCC2C)C1=O` (stereo not drawn), the “lipid storage change, negative = inhibition” value is 17.5% (inactive) and the cell number change was -2.29%.

For `CCOC(=O)c1ccc(-c2ccc(/C=N/NC(=O)CN(c3ccccc3Br)S(C)(=O)=O)o2)cc1`, the Potency was 9.2 µM (active) and the cell number change was -15.9%.

Regarding `Cc1ccc(C(=O)NC2CCS(=O)(=O)C2)cc1S(=O)(=O)N1CCOCC1` (stereo not drawn), the “lipid storage change, negative = inhibition” value was -7.04% (inactive) and the cell number change was 10.2%.

For the compound `Cc1cc(C(=O)Nc2ccccc2C(=O)O)ccc1NC(=O)COc1cccc([N+](=O)[O-])c1`, the “lipid storage change, negative = inhibition” value was 12.2% (inactive) and the cell number change is 6.05%.

Turning to `COCCOC(=O)c1c(C)oc2ccc(OC(=O)c3ccc4c(c3)OCO4)cc12`, the compound was classed as inactive.

With `COc1ccc(-c2nn(CCC#N)cc2C=C(C#N)C#N)cc1`, the “lipid storage change, negative = inhibition” value was 3.12% (inactive) and the cell number change was 16.7%.

On to `O=C(CSc1nc2ccccc2[nH]1)NCC1CCCO1` (stereo not drawn), for which the “lipid storage change, negative = inhibition” value was -1.44% (inactive) and the cell number change came out at 1.54%.

`CCc1cc(=O)oc2cc(OCC(=O)NCCCN3CCCC3=O)c(Cl)cc12`: the Potency is 16.4 µM (active) and the cell number change is 11.6%.

As for `CCOc1ccc2oc(C(=O)NC(C)(C)CC)c(C)c2c1`, the “lipid storage change, negative = inhibition” value was 5.67% (inactive) and the cell number change stood at -22.3%.

With `Cc1ccc(S(=O)(=O)N(C)C)cc1NC(=O)COC(=O)c1ccc(Cl)cc1`, the result was inactive.

Regarding `C=CCNC(=S)NNC(=O)C(CCCC)CC(C)O` (stereo not drawn), the Potency was 29.1 µM (active) and the cell number change is -5.26%.

Regarding `CNC(=O)/C(=C\c1cccc(Oc2ccccc2)c1)NC(=O)c1ccccc1`, the “lipid storage change, negative = inhibition” value is -0.332% (inactive) and the cell number change worked out at 2.1%.

With `O=[N+]([O-])c1ccc(N2CCN(CCO)CC2)cc1Sc1nc2ccccc2[nH]1`, the “lipid storage change, negative = inhibition” value is -5.35% (inactive) and the cell number change is -10.6%.

For `O=C1OCCC1Sc1nnc(-c2ccc3c(c2)OCO3)o1` (stereo not drawn), the “lipid storage change, negative = inhibition” value is 5.11% (inactive) and the cell number change is 15.3%.

As to `CC1CCCCN1C(=O)c1ccc(Br)o1` (stereo not drawn), the compound was called inactive and the cell number change is 0.829%.

In the case of `CN(CC(=O)Nc1ccc(N2CCOCC2)cc1)C(=O)C12CC3CC(CC(C3)C1)C2`, the “lipid storage change, negative = inhibition” value is -1.21% (inactive) and the cell number change is 0.396%.

On to `COc1ccc(OC)c(NC2c3ncccc3C(=O)N2Cc2ccco2)c1` (stereo not drawn), for which the “lipid storage change, negative = inhibition” value was 7.69% (inactive).

In the case of `O=C(COC(=O)c1ccco1)c1ccc(S(=O)(=O)N2CCCCC2)cc1`, the “lipid storage change, negative = inhibition” value is -15.9% (inactive) and the cell number change is -13.5%.

Turning to `CCNC(=O)CN(CCc1ccccc1)S(C)(=O)=O`, the result was inactive and the cell number change was -1.75%.

For the compound `CCOC(=O)c1cccc(NC(=O)c2ccc(NC(=O)C3CCCO3)cc2)c1` (stereo not drawn), the Potency was 14.6 µM (active) and the cell number change is -4.84%.
